Drawing on PubChem BioAssay AID504697 (The Scripps Research Institute Molecular Screening Center, 2011), this text covers EC50 for 14 molecules.

Unmarked numbers belong to inactive results. The source made the active and inactive calls.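 Rule for the calls: active = EC50 at or below 10 µM; inactive = EC50 above 10 µM.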

A word on the EC50: it is the concentration that produces a half-maximal response.

The experiment is described as follows: compound autofluorescence in calcium buffer – biochemical, fluorescence, no RTF in test wells, artefact control for cardiac thin filament activator project, dose response (AID 504697).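 Note: emission near 535 nm under roughly 485 nm excitation as for IANBD.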 Particulars: artifact counterscreen. (The purpose of a counterscreen is to sort out artefacts and off-target activity.)
As for `CCC1(C)OC(c2ccccc2)=C/C(=C/C=C2C(=O)NC(=O)NC2=O)O1` (centres undefined), the EC50 was 2.73 µM (active).
Regarding `O=[N+]([O-])c1ccc(N2CCCC2)c2ncccc12`, the EC50 was 23.5 µM.
`CNS(=O)(=O)c1ccc(N=Cc2c(O)n(-c3ccccc3)c(=O)[nH]c2=O)cc1`: the EC50 is greater than 71.5 µM.
Next, `Cc1cc(Cl)nc(N)n1`: greater than 71.4 µM; `CN1C(=O)/C(=C/c2ccc(N3CCCCCC3)o2)C(=O)NC1=S`: 5 µM (active); `C/C(=N\N1CCCCC1c1cccnc1)c1c(O)n(C2CCCCC2)c(=S)[nH]c1=O` (centres undefined): 39.3 µM.
`COc1ccc(OC)c(-n2c(O)c(C=NCCN3CCNCC3)c(=O)[nH]c2=S)c1`: the EC50 was greater than 71.5 µM.
On to `O=C(CN1CCN(c2ccccc2F)CC1)Nc1cccnc1Cl`, for which the EC50 is greater than 71.5 µM.
For the molecule `O=c1[nH]c(=O)n(Cc2ccc(F)cc2)c(O)c1/C=N/Nc1ccccc1`, the EC50 is greater than 71.5 µM.
With `Cc1cc(N2CCCC2)ccc1C=C(C#N)C#N`, the EC50 is 14.4 µM.
In the case of `C=CCN1C(=O)/C(=C/c2ccc(N3CCOCC3)o2)C(=O)NC1=S`, the EC50 was 14 µM.
In the case of `Cc1ccc(-n2c(O)c(/C=C/C=Nc3ccccc3)c(=O)[nH]c2=O)cc1`, the EC50 was 10.6 µM.
As for `O=[N+]([O-])c1ccc(N2CCCCCC2)c2nonc12`, the EC50 is 1.17 µM (active).
`CC(=O)OCC[N+](C)(C)C`: the EC50 was > 71.4 µM [compound-only fluorescence in RTF assay buffer with Ca2+ (no RTF in test wells)].
